Rv3671c inh: Rv3671c serine protease inhibitors, primary screen, biochemical, fluorescence polarization, M. tuberculosis H37Rv | P9WHR9 | inhibition, % at 5.96 µM | actives 0.048% (n = 320,000) | AID 2606, 2010; in the data active = inhibition above about 38%;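 note: extracellular domain of Rv3671c used as enzyme; 0% = enzyme with DMSO and 100% = no enzyme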
FBA Mtb inh: Mtb FBA enzyme inhibitors, primary screen, biochemical, fluorescence, strain H37Rv | Fructose-bisphosphate aldolase (Mycobacterium tuberculosis (strain ATCC 25618 / H37Rv)), … | purified M. tuberculosis FBA, fluorescence read-out | inhibition, % at 1 µM | actives 2.3% (n = 360,000); in the data active = inhibition above about 27%;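 note: 0% = vehicle and 100% = reference inhibitor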
Mtb bLac sens: beta-lactam sensitization of Mtb H37Rv, H37Rv | M. tuberculosis H37Rv growth with meropenem, percent inhibition | inhibition, % at 25 µM | actives 0.27% (n = 330,000) | AID 434955, 2010; call rule not given here;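 note: growth measured after seven days incubation then overnight dye step; 0% = bacteria only wells and 100% = bacteria with antibiotic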
GDH-TPI counter: GDH-TPI coupling enzyme inhibitors, primary screen, artefact control for M. tuberculosis FBA inhibitor project, biochemical, absorbance, full deck | actives 1.2% (n = 360,000) | inhibition, % at 4.8 µM | GDH-TPI coupled enzyme counterscreen, NADH absorbance; in the data active = inhibition above about 30%;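 note: 0% = DMSO wells and 100% = wells lacking the enzyme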
RecA splice inh: Mtb RecA intein splicing inhibitors, primary screen, biochemical, fluorescence, HTS. cell-free RecA intein splicing. inhibition, % (no concentration beside the values). actives 0.75% (n = 290,000); in the data active = inhibition above about 30%;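 note: 0% = vehicle wells and 100% = reference inhibitor control wells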
Mtb UGM inh: M. tuberculosis UGM enzyme inhibitors, primary screen, biochemical, fluorescence polarization, single point; actives 0.06% (n = 320,000); purified UGM, fluorescence polarization probe displacement; inhibition, % at 10 µM; UDP-galactopyranose mutase (Mycobacterium tuberculosis (strain ATCC 25618 / H37Rv)), …; in the data active = inhibition above about 10%, passing the limit was not always enough
Target sequence (P9WIQ1 whole entry, looked up): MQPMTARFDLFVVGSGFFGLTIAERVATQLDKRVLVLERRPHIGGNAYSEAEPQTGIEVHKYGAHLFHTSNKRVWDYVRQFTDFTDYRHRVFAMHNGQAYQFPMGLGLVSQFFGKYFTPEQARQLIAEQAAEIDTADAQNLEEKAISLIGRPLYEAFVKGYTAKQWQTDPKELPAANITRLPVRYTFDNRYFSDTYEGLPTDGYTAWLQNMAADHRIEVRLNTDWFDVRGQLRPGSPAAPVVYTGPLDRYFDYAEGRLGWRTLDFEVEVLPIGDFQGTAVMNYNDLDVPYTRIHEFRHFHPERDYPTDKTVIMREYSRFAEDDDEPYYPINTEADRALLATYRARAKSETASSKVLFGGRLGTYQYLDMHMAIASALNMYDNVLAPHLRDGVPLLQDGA
The depositor's hits bear a star; i = inactive; x = no result given; + = active, no number. Shown are actives, neighbours in structure and some others; about 4% of the full set was active somewhere.

SMILES | Rv3671c inh | FBA Mtb inh | Mtb bLac sens | GDH-TPI counter | RecA splice inh | Mtb UGM inh
N#C/C(=C1/CCCCCN1)c1nc2ccccc2[nH]1 | 13 | -3 | -3 | 39* | 4 | -2
C=CCNC(=O)/C(C#N)=C/c1c(N2CC(C)OC(C)C2)nc2ccccn2c1=O (stereo unspecified) | -8 | 126* | -8 | 4 | -241 | 1
CC1=NN(c2ccccc2)C(=O)C1=Cc1ccccc1 | x | -2 | x | 1 | x | x
Cc1cccc(C(=O)OCC(=O)c2csc(N3CCCCC3)n2)c1[N+](=O)[O-] | -8 | 1 | -7 | 36* | x | -1
COCCNC(=S)N1CCC2CC1c1c(Cl)cccc12 (stereo unspecified) | x | 2 | x | -16 | x | x
Nc1cc(N)cc(-c2nc3ccccc3[nH]2)c1 | 32 | 6 | 5 | 18 | x | 1
COc1ccc(C2/C(=C(/O)c3ccccc3)C(=O)C(=O)N2c2ccccn2)c(OC)c1 (stereo unspecified) | -3 | 1 | -3 | 31* | 0 | 0
N#CC(C#N)=C1C=CC=CN1/C(=C\c1ccco1)C(=O)c1ccccc1 | -29 | 3 | 1 | 34* | x | -1
Cc1cc(=O)oc2cc(OCC(=O)NCC3CCCO3)ccc12 (stereo unspecified) | 3 | 11 | -3 | 4 | 2 | -2
c1ccc(-c2nc3nc4ccccc4nc3n2Cc2ccco2)cc1 | -9 | 3 | -3 | 26 | -1 | 0
COc1ccc(S(=O)(=O)NCc2cccnc2)c2ccccc12 | -9 | 1 | -2 | -6 | -3 | 1
COCCn1c(-c2ccc(C#N)cc2)nc2c1c(=O)[nH]c(=O)n2Cc1ccccc1 | 0 | + | 15 | -5 | 1 | 3
O=C(O)c1ccccc1NCc1cccnc1 | -2 | 5 | 1 | -2 | 0 | 1
Clc1ccc(CO/N=C(\Cn2ccnc2)c2ccc(Cl)cc2Cl)c(Cl)c1 | 5 | x | 99 | x | 32* | 3
Cc1ccc(NC(=O)/C(=C\C=C\c2ccccc2)NC(=O)c2ccccc2)cc1 | -16 | 0 | -11 | 51* | 5 | -1
O=C1NC(=S)N/C1=C\c1ccccc1OCc1ccc(C(=O)O)cc1 | -2 | 0 | -7 | 42* | -2 | -1
CC(C)=CC(=O)Nc1ccc(Cl)cc1 | -1 | -2 | 9 | -10 | -1 | 0
Cc1ccc(CN2CC(N3CCN(C)CC3)CS2(=O)=O)cc1 (stereo unspecified) | x | 2 | x | x | x | x
C/C(=N\Nc1nc2ccccc2[nH]1)c1cc2ccccc2o1 | 11 | 4 | 91 | 33* | 8 | 1
COc1cc(/C=C2\SC(N)=NC2=O)ccc1O | x | -8 | -2 | 39* | -1 | 1
Cc1ccsc1/C=C(\CC(=O)O)c1nc2ccccc2o1 | -1 | 3 | 4 | 44* | 0 | 0
CN1CC=C2C(C#N)=C(N)C(C#N)(C#N)C(c3ccncc3)C2C1 (stereo unspecified) | 6 | 20 | -6 | 7 | -75 | 4
Cc1ccc(C)c(OCC(=O)Nc2cc(NC(=O)COc3cc(C)ccc3C)cc(C(=O)O)c2)c1 | -21 | 0 | 2 | -7 | 1 | -1
Cc1ccc(-c2ccc(/C=C(\C#N)C(=O)Nc3cc(C)nn3-c3ccccc3)o2)cc1 | 3 | x | -14 | x | -97 | 48*
COc1ccc(CNC(=O)CC(C)CC2=NS(=O)(=O)c3ccccc3N2)cc1 (stereo unspecified) | -1 | -1 | 0 | -6 | 4 | 0
SMILES | Rv3671c inh | FBA Mtb inh | Mtb bLac sens | GDH-TPI counter | RecA splice inh | Mtb UGM inh
COc1ccc(/C=C(/C(=O)c2ccc(Cl)cc2Cl)n2cncn2)cc1 | 4 | -4 | 5 | 32* | 3 | 1
CCN(CC)CCNc1ncnc2c1sc1nc(N3CCOCC3)c3c(c12)CC(C)(C)SC3 | 0 | 7 | 7 | 34* | x | 0
CC(C)Oc1ccc(F)cc1-c1cc(C(=O)NCc2ccc(F)cc2)[nH]n1 | x | -3 | x | 3 | x | x
CCCNC(=O)c1c(N)n(Cc2ccc3c(c2)OCO3)c2nc3ccccc3nc12 | 1 | 0 | -17 | 5 | -2 | -1
COc1cccc(CNC(=O)c2ccc(CS(=O)Cc3ccccc3Cl)o2)c1 (stereo unspecified) | x | -3 | x | 4 | x | x
Cc1cc(N2CCOCC2)nc2ccc(NC(=S)NCCC(C)C)cc12 | 10 | 28* | 31 | -1 | -2 | 3
O=C(c1cc(F)ccc1F)C1CCCN(C(=O)c2ccc3nccnc3c2)C1 (stereo unspecified) | -1 | 5 | -10 | 2 | -2 | -3
CC1=NNC(=O)C1CC(=O)N/N=C/C(Br)=C/c1ccccc1 (stereo unspecified) | 0 | -3 | 0 | 6 | 23 | 1
O=C(COc1ccccc1Cc1ccccc1)Nc1cccnc1 | -4 | 2 | -4 | -4 | x | 4
CCN(CC(=O)Nc1ccc2c(c1)OCCO2)C(=O)COc1ccc(C)cc1 | -5 | 2 | 0 | -8 | 0 | -1
Cc1ccc(S(=O)(=O)Nc2nc3ccccc3nc2NCc2ccco2)cc1 | 7 | 22 | 2 | 32* | -6 | 4
CCc1[nH]nc2c1C(c1ccc(Br)s1)C(C#N)=C(N)O2 (stereo unspecified) | -7 | -2 | 8 | 6 | x | -1
O=[N+]([O-])c1ccc2[nH]c(O)c(N=Nc3ccc(F)cc3)c2c1 | -3 | -6 | -6 | 1 | 0 | 1
CCC1S/C(=N/N=C/c2ccco2)N(Cc2ccc(F)cc2)C1=O (stereo unspecified) | 3 | -1 | 0 | 34* | -2 | 2
COc1cc(OC)cc(OC(=O)c2ccc3c(=O)n4c(nc3c2)CCC4)c1 | -5 | 3 | -4 | 2 | 0 | 1
O=C(NC1CCCCCC1)c1ccc2c(=O)n3c(nc2c1)CCCCC3 | -7 | 6 | 9 | 5 | 2 | 1
N#C/C(=C\c1c(N2CCOCC2)nc2ccccn2c1=O)C(=O)NC1CCS(=O)(=O)C1 (stereo unspecified) | -8 | + | -3 | 13 | i | 0
COc1ccc(CNc2oc(-c3cccc4ccccc34)nc2C#N)cc1 | -29 | 147* | 11 | 10 | 2 | -3
CCOC(=O)C1=C(Cc2ccc(F)cc2)C(=O)c2ccccc2C1=O | -40 | -1 | 23 | 2 | 8 | -7
COc1ccc(/C=C(/NC(=O)c2ccccc2)C(=O)N/N=C/c2cccs2)cc1OC | 7 | -2 | -10 | 69* | 1 | -2
Cc1nc2c(C)cccc2c2c1CCN2c1ccccc1F | 5 | 113* | -6 | 10 | -23 | -1
CCC(C)NC(=O)CCC(=O)Nc1ccc2nc(N3CC(C)CC(C)C3)cc(C)c2c1 (stereo unspecified) | 8 | 10 | 18 | 15 | -6 | -1
Cn1c(O)c(C=Nc2ccccc2)c(=O)n(C)c1=O | -10 | -3 | 0 | 46* | 0 | 0
CC(=O)c1cc(F)c(N2CCN(C(=O)C(C)(C)C)CC2)cc1C | 1 | 1 | -12 | 5 | -2 | -1
O=C1OCCN1C(=O)[C@H]1[C@H](c2ccccc2)C(c2ccc(F)cc2)=NN1c1ccc(Br)cc1 | x | 35* | x | 24 | x | x
N#CN1C2CCC1CC(O)(c1ccccc1)C2 (stereo unspecified) | x | -1 | x | x | x | x
CCOC(=O)c1ccc(-c2ccc3ncnc(NCc4csc(C)n4)c3c2)o1 | x | + | x | 37* | x | x
CC1=NNC(=O)C1C(c1cccc(O)c1)C(C#N)C#N (stereo unspecified) | -5 | -2 | 2 | -10 | 60* | -2
COC(=O)Cc1c(C)c2ccc(OCC(=O)N3CCOCC3)cc2oc1=O | 10 | 123* | 3 | 26 | 1 | -2
CN(C)S(=O)(=O)c1ccc2nc(NC(=O)c3cccnc3)sc2c1 | -21 | 0 | -4 | 36* | -3 | -1

Assay outcomes: PubChem BioAssay, several laboratories
